Compound activity as filed in PubChem BioAssay.
Hits are enriched below; roughly 3.8% of the tested compounds scored in any of these assays.
NTR1 ag = NTR1 (human) agonism | 330,000 tested, 0.17% active | P30989 | AID 493036 | activation, % at 20 µM | NTR1-U2OS beta-arrestin-GFP spot imaging, agonist mode;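 active = activation at or above 40% of the spot to cytoplasm intensity ratio, with at least 20 cells analyzed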
Target sequence (P30989 whole entry, looked up): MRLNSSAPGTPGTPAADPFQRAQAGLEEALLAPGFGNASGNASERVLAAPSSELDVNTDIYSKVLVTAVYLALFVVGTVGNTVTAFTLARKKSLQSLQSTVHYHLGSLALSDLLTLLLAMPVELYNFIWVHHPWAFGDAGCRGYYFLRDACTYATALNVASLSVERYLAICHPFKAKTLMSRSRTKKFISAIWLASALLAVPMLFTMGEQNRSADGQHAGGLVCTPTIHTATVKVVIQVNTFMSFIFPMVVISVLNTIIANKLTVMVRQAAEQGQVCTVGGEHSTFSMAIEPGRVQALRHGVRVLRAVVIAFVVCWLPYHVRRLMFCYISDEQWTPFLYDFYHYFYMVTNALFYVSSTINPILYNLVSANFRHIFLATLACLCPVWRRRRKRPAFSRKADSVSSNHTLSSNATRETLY
Jurkat NFkB inh = inhibitors of the PMA/ionomycin-induced NF-kB reporter in Jurkat cells | PMA/ionomycin-induced NF-kB luciferase reporter, luminescence | inhibition, % at 4 µM | 330,000 tested, 0.53% active; in the data active = inhibition above about 50%
697 NFkB inh = lowers PMA/ionomycin-induced NF-kB signal in 697 B cells; 697 B-cell NF-kB luciferase reporter, 16 h; 330,000 tested, 0.33% active; inhibition, % at 4 µM; in the data active = inhibition above about 35%
Mdm2-MdmX inh = inhibitors of human Mdm2/MdmX interaction | O15151+Q00987 | SaOS-2 split-luciferase Mdm2/MdmX complementation, luminescence | inhibition, % at 8 µM | 330,000 tested, 3% active;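 active = inhibition of at least 50% at 8 µM in the primary screen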
Bfl-1 A1 inh = inhibitors of the anti-apoptotic protein A1, read as caspase activation. AID 2462. 330,000 tested, 0.066% active. caspase activation, % (no concentration beside the values). MEF A1-2A-BIM cells, Caspase-Glo 3/7 luminescence, 3 h; percent of clofoctol response, vehicle zero;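 active = over half of replicate activation scores above 10%, or exactly half above 10 with the replicate mean above 10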
Beta apoptosis = blocks beta cell apoptosis; INS-1E cytokine-induced death, ATP luminescence, 48 h; percent of positive-control rescue, neutral wells zero; 300,000 tested, 0.8% active; protection from apoptosis, % (no concentration beside the values); AID 435005;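 active = Every replicate reaches about 75%, or at least half do and their mean reaches it too, limit read from the data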;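 note: higher means more ATP so stronger rescue from cytokine killing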
Jurkat NFkB conf = inhibitors of the PMA/ionomycin-induced NF-kB reporter in Jurkat cells, retest. shares compounds with Jurkat NFkB inh. Jurkat NF-kB luciferase, 16 h. AID 435020. 2,700 tested, 27% active. inhibition, % at 4 µM;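 active = inhibition reaching about 45% at 4 µM in either replicate, limit read from the data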
Large screens that a line does not name were inactive (follow-up assays come after a bar, where shown).

S=C(c1ccc(-c2cccc(Cl)c2)o1)N1CCCCC1	none | Jurkat NFkB conf inactive
Cc1cccc(C(=O)Nc2sc3c(c2C#N)CCCCC3)c1	none | Jurkat NFkB conf inactive
CC(=Nc1ccc(Br)cc1)c1sc2ccccc2c1O	none | Jurkat NFkB conf inactive
Cc1nc(-c2ccccn2)nc(N(C)c2ccccc2)c1Cl	none (no result: Beta apoptosis)
Cc1c(NC(=O)c2cccc(NC(=O)Cc3ccc(F)cc3)c2)c(=O)n(-c2ccccc2)n1C	none
CCOc1ccc(NC(=O)CNC(=O)c2ccc(OC)cc2)cc1	none
CCOC(=O)C1=C(C)NC2=C(C(=O)CC(c3cccs3)C2)C1c1cccs1 (stereo not given)	Jurkat NFkB inh 59.6 | Jurkat NFkB conf inactive
O=C(COc1ccccc1)Nc1cccc(-c2nc3cc4ccccc4cc3[nH]2)c1	none | Jurkat NFkB conf inactive
CCCCNC(=O)c1cn(CC)c2ccc(S(=O)(=O)N3CCCCCC3)cc2c1=O	none
COC(=O)C1C(=O)c2c([nH]c(C(=O)OC3CCCC3)c2C)CC1C (stereo not given)	none | Jurkat NFkB conf inactive
CCOc1ccc(C(=O)NC(=S)Nc2cc(C)ccn2)cc1[N+](=O)[O-]	none
Cc1ccc(C(=O)Nc2ccc3ccccc3n2)cc1	none
CCOC(=O)c1ccc(NC(=O)c2nc[nH]c2C(=O)NCCCCNC(=O)c2[nH]cnc2C(=O)Nc2ccc(C(=O)OCC)cc2)cc1	Jurkat NFkB inh 67.2 | Jurkat NFkB conf inactive
CC(C)=CC(=O)OCc1csc(CC(=O)Nc2ccccc2C)n1	none
CCOC(=O)c1sc(N(Cc2ccccc2)C(=O)COC(=O)c2ccccc2O)nc1C	none
O=C(Oc1cncc(Cl)c1)c1ccco1	none
COc1ccc(C=O)cc1COc1ccc2c(c1)OCO2	Jurkat NFkB inh 58.9 (no result: Bfl-1 A1 inh, Beta apoptosis) | Jurkat NFkB conf inactive
Oc1cc(OCc2ccccc2)ccc1-c1[nH]ncc1-c1ccccc1	none
CCCCNC(=S)N/N=C1\C(=O)c2cccc3cccc1c23	none
COc1ccccc1-c1cc2nc(C)c(CCC(=O)NCc3ccc(F)cc3)c(C)n2n1	none
O=C(CCNC(=O)c1ccccc1)Nc1ccc(Cl)c(S(=O)(=O)N2CCCCC2)c1	none
COc1ccc(Nc2ncnc3scc(-c4ccc(OC)cc4)c23)cc1	Jurkat NFkB inh 51.6 | Jurkat NFkB conf inactive
Cc1ccc2cc3c(N)c(C(=O)N4CCOCC4)sc3nc2c1	none
CN1CCN(c2ccc(-c3cccc(NC(=O)COc4ccccc4)c3)nn2)CC1	none | Jurkat NFkB conf inactive
CCc1ccc(Nc2n[n+](-c3ccccc3)c(-c3ccc(OCc4ccccc4)cc3)s2)cc1	none
OCC1(CO)COC(/C=C/c2ccccc2)=N1	none
Cc1cccnc1NC(=S)NC(=O)c1cccs1	none | Jurkat NFkB conf inactive
CC(=O)Nc1cc(-c2nn(C)c(=O)c3ccccc23)ccc1N1CCCCC1	none
C=C1CCC[C@]2(C)C[C@H]3OC(=O)C(CN4CC(C)OC(C)C4)[C@H]3C[C@@H]12 (stereo not given in full)	none
N/C(=N\OC(=O)c1cccc2ccccc12)c1cccnc1	none
O=S(=O)(Nc1nc2ccccc2nc1NCc1ccco1)c1ccc(Cl)cc1	none
CCCc1cc(=O)[nH]c(SCC(=O)c2cc(C)n(CC(F)(F)F)c2C)n1	none
CCn1nc(C)c(CNC(=O)c2ccc(OC3CCN(Cc4ccccn4)CC3)cc2)c1C	Jurkat NFkB inh 65.0, Beta apoptosis 79.4 | Jurkat NFkB conf 56.8
O=C(/C=C/Nc1cccc([N+](=O)[O-])c1)c1cccs1	none (no result: Beta apoptosis) | Jurkat NFkB conf inactive
OCCNc1ncnc2ccc(Br)cc12	none
Cc1cc(NC(=O)COC(=O)c2ccc(S(=O)(=O)N3CCCc4ccccc43)cc2)no1	Jurkat NFkB inh 51.5 | Jurkat NFkB conf inactive
Cc1cc(NC(=O)COC(=O)c2ccc(S(=O)(=O)N3CCCC3)cc2)no1	none
O=C(O)CSc1nnc2c(n1)[nH]c1ccccc12	none
CC(=O)NS(=O)(=O)c1ccc(NC(=O)C(Sc2ccccc2)c2ccccc2)cc1 (stereo not given)	none
COc1ccccc1-c1nnc(SCC(=O)c2c(N)n(C3CC3)c(=O)[nH]c2=O)o1	none
